Results published in paper PMC4336329 (PLoS ONE, 2015).
Screen size: about 310,000 compounds; about 14,000 (4.5%) showed an effect of 50% or more. The effect is printed as a negative number. Many of the other results were omitted from the sample, so strong results are more common in it than they were.

biological target: human ether-à-go-go-related gene (hERG) potassium channel (human, UniProt Q12809); experiment: primary screen, population patch clamp on CHO cells stably expressing hERG; higher = less effect of the substance
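Also: peak tail current of the secondary pulse compared with the same well before compound.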

Chain of human ether-à-go-go-related gene (hERG) potassium channel (Q12809 whole entry, looked up): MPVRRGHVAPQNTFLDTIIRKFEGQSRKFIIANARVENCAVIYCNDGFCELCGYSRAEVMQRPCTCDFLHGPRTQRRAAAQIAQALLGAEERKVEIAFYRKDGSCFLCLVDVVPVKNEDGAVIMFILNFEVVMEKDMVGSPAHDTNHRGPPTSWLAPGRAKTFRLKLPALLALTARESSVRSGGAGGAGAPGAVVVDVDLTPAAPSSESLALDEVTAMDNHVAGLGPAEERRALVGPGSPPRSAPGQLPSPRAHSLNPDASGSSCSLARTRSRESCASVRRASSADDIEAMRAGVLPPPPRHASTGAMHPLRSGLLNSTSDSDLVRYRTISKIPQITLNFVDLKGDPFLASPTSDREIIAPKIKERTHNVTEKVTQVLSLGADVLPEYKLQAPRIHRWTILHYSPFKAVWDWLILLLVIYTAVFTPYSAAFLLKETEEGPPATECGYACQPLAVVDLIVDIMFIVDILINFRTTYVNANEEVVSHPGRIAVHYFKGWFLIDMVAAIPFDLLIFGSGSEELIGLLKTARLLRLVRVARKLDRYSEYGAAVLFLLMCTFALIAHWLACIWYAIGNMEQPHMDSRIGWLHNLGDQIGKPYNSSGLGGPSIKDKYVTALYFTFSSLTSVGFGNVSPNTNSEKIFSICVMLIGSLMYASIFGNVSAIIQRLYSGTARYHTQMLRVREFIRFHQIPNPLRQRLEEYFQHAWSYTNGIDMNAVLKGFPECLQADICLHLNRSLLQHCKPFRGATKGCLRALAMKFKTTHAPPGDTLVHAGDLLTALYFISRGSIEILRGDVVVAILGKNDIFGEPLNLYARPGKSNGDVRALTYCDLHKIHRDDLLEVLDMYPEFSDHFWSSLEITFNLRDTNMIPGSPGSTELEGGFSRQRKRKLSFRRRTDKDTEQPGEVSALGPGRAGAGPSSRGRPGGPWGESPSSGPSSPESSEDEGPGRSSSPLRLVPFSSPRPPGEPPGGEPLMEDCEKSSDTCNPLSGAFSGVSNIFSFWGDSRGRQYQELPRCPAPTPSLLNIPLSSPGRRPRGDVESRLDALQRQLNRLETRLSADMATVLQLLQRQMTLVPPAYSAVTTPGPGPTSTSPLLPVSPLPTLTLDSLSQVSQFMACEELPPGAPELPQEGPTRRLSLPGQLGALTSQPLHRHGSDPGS

SMILES | hERG current change (%, negative = inhibition) at 10uM [%]
O=c1c(C(c2nnnn2C2CCCCC2)N2CCCCC2)coc2ccc(Cl)cc12 (stereo not drawn) | 0.931
O=C(CCC(=O)N1CCOc2ccccc21)NCCCN1CCN(Cc2ccccc2)CC1 | -79.8
COc1ccc(CNC(=O)c2c(C)cc(=O)oc2C)cc1 | -26.8
COc1ccc(-n2c(/C=C/c3ccc(O)cc3)nc3ccccc3c2=O)cc1 | -21.6
COc1ccc(CC2(CO)CCN(Cc3ccc(OC(F)(F)F)cc3)CC2)cc1 | -75.1
CCOC(=O)C1(CC2CCCCO2)CCN(Cc2nc3ccccc3nc2C)CC1 (stereo not drawn) | -21.2
CC1(C)CC(=O)c2cc(C(=O)NCc3ccco3)c(=O)n(-c3ccc(Cl)cc3)c2C1 | -22.2
O=C(c1oc2ccccc2c1CSCc1ccccc1)N1CCN(c2ncccn2)CC1 | 1.59
NC(=O)CSc1nc2c(sc3ccccc32)c(=O)n1CCCN1CCOCC1 | -52.8
CC(=O)N1CCN(c2ccccc2NC(=O)c2cccs2)CC1 | -43.8
Cc1ccc(-c2csc3nc4c5ccccc5c(NCCCN5CCOCC5)nn4c(=O)c23)cc1 | 2.7
COC(=O)c1c(NC(=O)c2ccco2)sc2c1CCN(C(C)=O)C2 | -2.22
CC1CN(CCOc2ccc(Cl)cc2Cl)CC(C)O1.O=C(O)C(=O)O (stereo not drawn) | -24.6
Cn1cccc1-c1nc2ccc(NC(=O)c3ccccc3)cc2[nH]1 | -39.3
CCOC(=O)c1cc2occc2n1CCCN1C(=O)c2ccccc2C1=O | -23.5
Cc1ccc(S(=O)(=O)Nc2cc(C(=O)O)ccc2N2CCCCC2)cc1 | 9.4
CCc1ccccc1NC1=NCC(=O)N1Cc1ccccc1 | 4.53
COc1ccc(CN(CC(=O)NCc2ccccc2)C(=O)CCC(=O)Nc2cc(C)ccn2)cc1 | -17.2
Cc1ccc(C(=O)NCCN2CCOCC2)cc1 | 12
CCOc1ccccc1Nc1nnc(SC(C)C(=O)Nc2nc(-c3ccccc3)cs2)s1 (stereo not drawn) | 1.46
CCOc1ccc(OCCSc2nc(N)cc(=O)[nH]2)cc1 | 1.58
CN(C)CC1CCCCC1OC(=O)/C=C/c1ccccc1.Cl (stereo not drawn) | -33.2
COc1ccc(CNC(=O)C2(CC3CC(c4ccccc4)=NO3)CCN(C(=O)OC(C)(C)C)CC2)cc1 (stereo not drawn) | -30.5
CC(C)c1cc(C(=O)NCCc2ccccc2)no1 | -40.1
CC1CN(C(=O)CCC(=O)NCc2ccccc2)c2cc(Cl)ccc2O1 (stereo not drawn) | -11.5
CN1CCC(O)(c2ccccc2)C(C(=O)c2ccccc2)C1 (stereo not drawn) | -2.34
COC(=O)c1ccc(OCCN2CCCCCC2)cc1.O=C(O)C(=O)O | -1.51

SMILES | hERG current change (%, negative = inhibition) at 10uM [%]
C=CCn1c(SCC(=O)NCC2CCCO2)nc2scc(-c3ccccc3)c2c1=O (stereo not drawn) | -15.1
Cc1onc(COc2ccccc2O)c1Br | 11.2
COc1cc(S(=O)(=O)N2CCCCC2)ccc1NC(=O)c1ccncc1 | -30.8
COc1ccc(CCNC(=O)CSc2n[nH]c(N)n2)cc1OC | 30.1
CCOc1ccc2nc(SC3CC(=O)N(c4ccc(C)cc4)C3=O)sc2c1 (stereo not drawn) | -6.29
COc1cccc(OC)c1C(=O)OCC(=O)N(C)c1ccccc1 | 7.96
O=C(O)CCCC(=O)NCc1ccccn1 | 11.1
Cc1cc(C)cc(N=C2NC(=O)CS2)c1 | 0.159
Cc1ccc2c(c1)N(CC(=O)N1CCCCC1)C(=O)C(C)O2 (stereo not drawn) | 11.9
CCOc1ccccc1N(CC(=O)NC1CCCC1)C(=O)CCCC(=O)Nc1ccccn1 | -8.6
CCCC[C@@H]1C[C@H]1[C@@H](NC(=O)c1ccco1)c1ccc(Cl)cc1 | -50.2
Cc1ccc(Cl)cc1Nc1nc(-c2sc(NC(=O)c3ccco3)nc2C)cs1 | 3.48
CC1CCN(CCCNC(=O)CN2C(=O)CSc3ccc(S(=O)(=O)N4CCC(C)CC4)cc32)CC1 | -54.5
O=C(Nc1ccccc1Cl)OC1CN2CCC1CC2 (stereo not drawn) | -32.9
CN(C)CCNc1oc(COc2ccc(Cl)cc2Cl)nc1C#N | 15.3
CCSc1sccc1C1C(C#N)=C(N)N(c2cccnc2)C2=C1C(=O)CC(C)(C)C2 (stereo not drawn) | -50.4
O=C(NCc1cccs1)C1CCN(S(=O)(=O)c2cccs2)CC1 | -32.1
Cc1ccc(OCCCCCCN2CCNCC2)cc1.O=C(O)C(=O)O | -11.6
COC(=O)c1ccc(C(=O)N2CCCC(N3CCN(c4ccccc4)CC3)C2)nc1 (stereo not drawn) | -22.4
O=C(O)CC(NC(=O)OCc1ccccc1)c1ccc(Br)cc1 (stereo not drawn) | 20.2
CCCCN(CCCC)C(=O)/C=C/c1cccc([N+](=O)[O-])c1 | -68
CCOc1ccc(OCCNC(=O)c2oc3ccccc3c2COC)cc1 | -32.5
Cc1ccc(-n2nnnc2SCC(=O)Nc2ccccc2N2CCCCC2)cc1C | 14.3
COc1ccc(CN2CCN(Cc3ccc(CO)o3)CC2CCO)cc1C (stereo not drawn) | -8.64
COc1ccc(CNCc2ccc3ccccc3c2)c(OC)c1.O=C(O)C(=O)O | -68.3
OC(CN1CCN(Cc2ccccc2)CC1)Cn1c2ccccc2c2ccccc21 (stereo not drawn) | -67.7
Cc1[nH]n2c(=O)cc(C(C)C)nc2c1-c1ccccc1 | -12.1
